Test results as given in PubChem BioAssay (NCI).
The panel holds about 79,000 compounds, 15% with a hit somewhere; the sample as a whole holds those more often. Active and inactive are the calls of the source. No stated cut-off is given here; in the data, active means growth inhibition above about 70%; inactive means the rest.

Key:
[1] = NCI Yeast Anticancer Drug Screen. Data for the rad52 strain (AID 147);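 further: 0% = growth of vehicle-treated control cultures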; details: S. cerevisiae rad52 mutant growth inhibition, hits give high values
Procedure, shortened: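 Measured: yeast growth inhibition. System: strain with a defined DNA damage repair alteration. Reference: vehicle-treated control cultures.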

[2] = NCI Yeast Anticancer Drug Screen. Data for the wt1 strain (AID 149);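 further: 0% = growth of vehicle-treated wt1 cultures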; details: S. cerevisiae wt1 strain (SPY 50644) growth inhibition, hits give high values
Procedure, shortened: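 Growth inhibition read against vehicle controls after compound exposure of the wt1 yeast strain.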

[3] = NCI Yeast Anticancer Drug Screen. Data for the rad50EPP+ strain (AID 151);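 further: 0% = growth of vehicle-treated control cultures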; details: S. cerevisiae rad50 mutant strain, hits give high values
Procedure, shortened: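 One strain with a rad50 alteration (rad50EPP+) was compound-treated, its growth then compared to that of vehicle controls.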

[4] = NCI Yeast Anticancer Drug Screen. Data for the mgt1 strain (AID 153); details: S. cerevisiae mgt1 mutant growth inhibition, hits give high values
Procedure, shortened: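 After exposure of the mgt1 yeast mutant to compound, growth was measured and reported as inhibition compared with vehicle controls.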

[5] = NCI Yeast Anticancer Drug Screen. Data for the rad50 strain (AID 155);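 further: 0% = growth of vehicle-only cultures of the same strain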; details: S. cerevisiae rad50 strain growth inhibition, hits give high values
Procedure, shortened: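 Readout: growth inhibition relative to vehicle-treated cultures. Compound exposure was carried out in a genetically defined yeast strain deficient in DNA damage repair.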

[6] = NCI Yeast Anticancer Drug Screen. Data for the mec2-1 strain (AID 157); details: S. cerevisiae mec2-1 strain, hits give high values
Procedure, shortened: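 Test agents were screened against the mec2-1 yeast strain, with defined DNA repair or cell cycle alteration. Growth was scored as inhibition against vehicle-only controls.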

[7] = NCI Yeast Anticancer Drug Screen. Data for the rad14 strain (AID 159);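 further: 0% = growth of vehicle-treated control cultures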; details: S. cerevisiae rad14 strain growth inhibition, hits give high values
Procedure, shortened: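 Growth inhibition vs vehicle controls; genetically altered yeast strain (DNA damage repair defect) treated with test compounds.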

[8] = NCI Yeast Anticancer Drug Screen. Data for the sgs1 mgt1 strain (AID 161);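 further: 0% = growth of cultures given vehicle only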; details: S. cerevisiae sgs1 mgt1 strain, hits give high values
Procedure, shortened: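 Test agents were incubated with a DNA-repair-mutant yeast strain. Growth was then read and compared against vehicle-treated controls.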

[9] = NCI Yeast Anticancer Drug Screen. Data for the CLN2oe strain (AID 163);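 further: 0% = growth of vehicle-only control cultures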; details: S. cerevisiae CLN2oe strain, hits give high values
Procedure, shortened: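 Here, growth inhibition in a cell-cycle-altered yeast strain after compound exposure was quantified against vehicle control growth.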

[10] = NCI Yeast Anticancer Drug Screen. Data for the cln2 rad14 strain (AID 165);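 further: 0% = growth equal to vehicle treated cultures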; details: S. cerevisiae cln2 rad14 strain, hits give high values
Procedure, shortened: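 Growth of compound-exposed yeast (cln2 rad14 genotype) measured and expressed as inhibition relative to vehicle.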

[11] = NCI Yeast Anticancer Drug Screen. Data for the bub3 strain (AID 167); details: S. cerevisiae bub3 mutant strain, hits give high values
Procedure, shortened: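 Readout: yeast growth inhibition, expressed relative to vehicle-only wells. The test organism is a mutant strain from a panel with lesions in DNA repair or checkpoint genes.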

[12] = NCI Yeast Anticancer Drug Screen. Data for the mlh1 strain (AID 171);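 further: 0% = growth of vehicle-treated control cultures of the same strain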; details: S. cerevisiae mlh1 strain growth inhibition, hits give high values
Procedure, shortened: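 Here the genetically defined yeast mutant is grown with each compound, and the extent to which its growth falls below that of vehicle-exposed cells is reported.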

[13] = NCI Yeast Anticancer Drug Screen. Data for the sgs1 strain (AID 173);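 further: 0% = growth of vehicle-only control cultures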; details: S. cerevisiae sgs1 mutant, hits give high values
Procedure, shortened: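 Relative growth inhibition, referenced to vehicle, was determined in a yeast strain with a defined alteration affecting DNA damage repair or cell cycle control after compound exposure.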

[14] = NCI Yeast Anticancer Drug Screen. Data for the mlh1 rad18 strain (AID 175); details: S. cerevisiae mlh1 rad18 strain growth inhibition, hits give high values
Procedure, shortened: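 In this whole-cell yeast screen, a strain with altered DNA damage repair is challenged with compound, and its growth is measured against matched vehicle-treated controls.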

[15] = NCI Yeast Anticancer Drug Screen. Data for the rad18 strain (AID 177); details: S. cerevisiae rad18 mutant growth inhibition, hits give high values
Procedure, shortened: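 Screen uses a yeast strain with a defined lesion in DNA damage repair; compound effect is read as loss of growth compared to untreated vehicle cultures.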

[16] = NCI Yeast Anticancer Drug Screen. Data for the wt2 strain (AID 169);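 further: 0% = growth of vehicle-treated yeast cultures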; details: S. cerevisiae wt2 strain growth inhibition, hits give high values
Procedure, shortened: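 Genetically defined yeast strains from a DNA-repair/cell-cycle panel were used. Compound-exposed yeast growth was measured, and the inhibition was calculated relative to vehicle treatment.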

[17] = at 5.0 µM (retest, dose inferred, filed as 0.5)
[18] = at 50.0 µM (retest, dose inferred, filed as 5.0)

Measured: growth inhibition

Cc1c(Cl)ccc2c1S(=O)(=O)c1cccc(Cl)c1-2
inactive: [1]; at 1.2 µM 0% | [1]; at 3.7 µM 0% | [1]; at 11.0 µM -4% | [1]; at 33.0 µM -9% | [1]; at 100.0 µM -9% | [2]; at 1.2 µM -6% | [2]; at 3.7 µM -2% | [2]; at 11.0 µM -1% | [2]; at 33.0 µM -15% | [2]; at 100.0 µM -1% | [3]; at 1.2 µM -12% | [3]; at 3.7 µM 12% | [3]; at 11.0 µM 7% | [3]; at 33.0 µM -37% | [3]; at 100.0 µM -17% | [4]; at 1.2 µM -2% | [4]; at 3.7 µM 1% | [4]; at 11.0 µM 9% | [4]; at 33.0 µM -5% | [4]; at 100.0 µM -8% | [5]; at 1.2 µM -22% | [5]; at 3.7 µM -9% | [5]; at 11.0 µM -30% | [5]; at 33.0 µM -17% | [5]; at 50.0 µM 20.8% | [5]; at 100.0 µM -3% | [6]; at 1.2 µM -24% | [6]; at 3.7 µM -31% | [6]; at 11.0 µM -32% | [6]; at 33.0 µM -28% | [6]; at 50.0 µM 29.5% | [6]; at 100.0 µM -32% | [7]; at 1.2 µM 2% | [7]; at 3.7 µM 6% | [7]; at 11.0 µM 2% | [7]; at 33.0 µM 5% | [7]; at 100.0 µM 5% | [8]; [17] -13% | [8]; [18] 28% | [8]; at 50.0 µM 20.9% | [9]; at 1.2 µM -5% | [9]; at 3.7 µM 6% | [9]; at 11.0 µM 8% | [9]; at 33.0 µM -4% | [9]; at 100.0 µM -18% | [10]; [17] 31% | [10]; [18] 28% | [10]; at 50.0 µM 0.75% | [11]; at 1.2 µM -27% | [11]; at 3.7 µM -13% | [11]; [17] 18% | [11]; at 11.0 µM 1% | [11]; at 33.0 µM -10% | [11]; [18] 51% | [11]; at 100.0 µM -18% | [12]; at 1.2 µM -3% | [12]; at 3.7 µM 2% | [12]; at 11.0 µM -5% | [12]; at 33.0 µM -8% | [12]; at 100.0 µM -2% | [13]; at 1.2 µM -10% | [13]; at 3.7 µM -19% | [13]; at 11.0 µM -18% | [13]; at 33.0 µM -13% | [13]; at 100.0 µM -24% | [14]; at 50.0 µM 37.2% | [15]; at 1.2 µM -18% | [15]; at 3.7 µM 2% | [15]; at 11.0 µM 6% | [15]; at 33.0 µM -1% | [15]; at 100.0 µM 7%
active: [5]; [17] 100% | [5]; [18] 100% | [6]; [17] 100% | [6]; [18] 100% | [11]; at 50.0 µM 81.3% | [14]; [17] 100% | [14]; [18] 100%

CN(C)CCOc1ccc2c(c1)C/C(=C/c1ncc([N+](=O)[O-])n1C)C2=O
active: [1]; at 3.7 µM 70% | [1]; at 11.0 µM 83% | [1]; at 33.0 µM 91% | [1]; at 100.0 µM 90% | [5]; at 33.0 µM 83% | [5]; [18] 75% | [5]; at 50.0 µM 74.3% | [5]; at 100.0 µM 91% | [6]; at 33.0 µM 88% | [6]; [18] 95% | [6]; at 50.0 µM 89.2% | [6]; at 100.0 µM 90% | [7]; at 11.0 µM 81% | [7]; at 33.0 µM 95% | [7]; at 100.0 µM 97% | [8]; [18] 82% | [8]; at 50.0 µM 83.1% | [10]; [18] 74% | [10]; at 50.0 µM 77.9% | [11]; at 50.0 µM 72.9% | [13]; at 33.0 µM 70% | [13]; at 100.0 µM 81% | [14]; [18] 82% | [14]; at 50.0 µM 89.3% | [15]; at 1.2 µM 83% | [15]; at 3.7 µM 90% | [15]; at 11.0 µM 91% | [15]; at 33.0 µM 94% | [15]; at 100.0 µM 92%
inactive: [1]; at 1.2 µM 50% | [2]; at 1.2 µM 28% | [2]; at 3.7 µM 5% | [2]; at 11.0 µM 20% | [2]; at 33.0 µM 21% | [2]; at 100.0 µM 39% | [3]; at 1.2 µM 22% | [3]; at 3.7 µM 6% | [3]; at 11.0 µM 10% | [3]; at 33.0 µM 35% | [3]; at 100.0 µM 59% | [4]; at 1.2 µM 31% | [4]; at 3.7 µM 36% | [4]; at 11.0 µM 29% | [4]; at 33.0 µM 36% | [4]; at 100.0 µM 62% | [5]; at 1.2 µM 40% | [5]; at 3.7 µM 47% | [5]; [17] 33% | [5]; at 11.0 µM 64% | [6]; at 1.2 µM 31% | [6]; at 3.7 µM 30% | [6]; [17] 30% | [6]; at 11.0 µM 53% | [7]; at 1.2 µM 33% | [7]; at 3.7 µM 51% | [8]; [17] 47% | [9]; at 1.2 µM 26% | [9]; at 3.7 µM 35% | [9]; at 11.0 µM 31% | [9]; at 33.0 µM 27% | [9]; at 100.0 µM 64% | [10]; [17] 13% | [11]; at 1.2 µM 3% | [11]; at 3.7 µM 10% | [11]; [17] 6% | [11]; at 11.0 µM 10% | [11]; at 33.0 µM 20% | [11]; [18] 6% | [11]; at 100.0 µM 59% | [16]; at 1.2 µM -40% | [16]; at 3.7 µM -23% | [16]; at 11.0 µM -30% | [16]; at 33.0 µM -22% | [16]; at 100.0 µM 25% | [13]; at 1.2 µM 29% | [13]; at 3.7 µM 52% | [13]; at 11.0 µM 65% | [14]; [17] 53%
